Screening results deposited in PubChem BioAssay by National Center for Advancing Translational Sciences (NCATS).
An excerpt weighted towards active compounds, which were near 5.3% of everything screened.
KDM4E inh: blocks human JMJD2E demethylase activity; B2RXH2; JMJD2E catalytic domain, FDH-coupled NADH fluorescence (FDH is formaldehyde dehydrogenase); Potency, µM (highest dose often 57.1 µM), for inactives: top-dose activity change, negative = inhibition, hits mostly inhibitors; hit rate 1.6% among 230,000; active = well fitted inhibition curve with a large enough effect, not every such curve was filed as active; inconclusive = small, poorly fitted or top-dose-only effect, or another doubt; inactive = no such curve, though single readings can be large or run the other way;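 note: potency is the fitted concentration of half-maximal effect; 0% = wells with enzyme and -100% = buffer wells without enzyme; nearly all actives have a fitted effect of over 50% in size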
Target sequence (B2RXH2 1-337 limits assumed): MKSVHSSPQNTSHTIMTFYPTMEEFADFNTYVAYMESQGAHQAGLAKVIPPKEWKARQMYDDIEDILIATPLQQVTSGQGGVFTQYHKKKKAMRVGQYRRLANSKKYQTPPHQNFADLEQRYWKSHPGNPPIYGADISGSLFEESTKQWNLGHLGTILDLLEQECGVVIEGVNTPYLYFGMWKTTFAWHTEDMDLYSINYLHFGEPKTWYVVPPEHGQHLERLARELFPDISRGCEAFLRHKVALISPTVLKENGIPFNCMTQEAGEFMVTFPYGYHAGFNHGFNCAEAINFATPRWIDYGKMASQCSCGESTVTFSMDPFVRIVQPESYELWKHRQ
Tau fluor cs: counter-screen for tau fibril formation inhibitors. tau K18 P301L Alexa594 fluorescence, heparin fibrillization. Potency, µM (highest dose often 57.7 µM), inactives show top-dose activity change, negative = decrease. hit rate 0.93% among 280,000. AID 1463; note: potency is the fitted concentration of half-maximal effect; nearly all actives have a fitted effect of over 55% in size
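Human K18 P301L tau (15 uM unlabeled plus 0.24 uM Alexa 594-labeled, final) in 100 mM sodium acetate pH 7 was mixed with compound and 20 uM heparin and incubated 6 hr at 37 C.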
Sfp inh: Sfp phosphopantetheinyl transferase inhibition; Q9F4F7; Biochemical Sfp PPTase activity, qHTS; Potency, µM, inactives show largest response in the series, negative = inhibition, actives largely listed as inhibitors; hit rate 3.5% among 310,000; AID 1490;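 note: the enzyme is Sfp with the accession as filed and its product quenches rhodamine fluorescence; potency is the fitted concentration of half-maximal effect; 0% = enzyme reaction without inhibitor and -100% = no enzyme wells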
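Compounds were incubated with enzyme (final 15 nM) for 15 min at room temperature before substrate addition started the reaction. Fluorescence at 525 nm excitation, 598 nm emission was recorded immediately and after 30 minutes.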
Coupling enz: coupling enzyme interference in Giardia aldolase counter-screen; coupling enzyme system counterscreen, AmpLite Red fluorescence; activity change, negative = inhibition, % at 58.2 µM, hits read low; hit rate 0.67% among 290,000; AID 2472; in the data active = activity change below about -30%
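Compounds tested against the coupling enzymes alone at 57.5 uM final; readout was AmpLite Red fluorescence (525/598 nm) after 20 min at RT.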
Tau fibril ThT: tau fibrillization inhibition (ThT binding) | recombinant tau K18 P301L, heparin-induced fibrillization, ThT fluorescence | hit rate 2.1% among 270,000 | AID 1460 | Potency, µM (titrated, usually from 57.4 µM), for the others: top-dose activity, negative = inhibition, hits mostly inhibitors | P10636; note: potency is the fitted concentration of half-maximal effect; nearly all actives have a fitted effect of over 55% in size
Target sequence (P10636 561-689 P618L limits assumed): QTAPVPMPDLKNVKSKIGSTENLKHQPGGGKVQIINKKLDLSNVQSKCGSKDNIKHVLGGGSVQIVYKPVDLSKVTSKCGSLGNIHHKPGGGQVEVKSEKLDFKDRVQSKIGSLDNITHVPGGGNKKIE
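Fibril formation assay: tau K18 P301L at 15 uM with trace Alexa 594 label, heparin inducer 20 uM, pH 7 sodium acetate buffer, 37 C for 6 hr; endpoint ThT signal.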
Tau fibril FP: inhibitors of human tau fibril formation; P10636; Potency, µM (titrated, usually from 57.7 µM), for the others: top-dose activity, negative = inhibition, most hits filed as inhibitors; hit rate 0.39% among 280,000; K18 P301L tau heparin fibrillization, Alexa594 FP, 6 h; note: potency is the fitted concentration of half-maximal effect; nearly all actives have a fitted effect of over 55% in size
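FP of Alexa 594-tau after heparin (20 uM) induction. Substrate: human K18 P301L, 15 uM unlabeled, 0.24 uM labeled. Buffer 100 mM sodium acetate pH 7. 6 hr, 37 C.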
Active calls of the source: *; ? = inconclusive; nt = no result shown; ! = not confirmed by another sample; [ ] = remark or other dose. Unless noted, calls come from the whole dose curve; as a rule, active = well fitted curve in the direction sought with a large enough effect; inconclusive = small, poorly fitted or top-dose-only effect, or another doubt; inactive = no such curve, though single readings can be large; an effect the other way counts as inactive or inconclusive. Unless noted, % is set by controls: 0 for no effect and ±100 for the full control effect.

SMILES	KDM4E inh	Tau fluor cs	Sfp inh	Coupling enz	Tau fibril ThT	Tau fibril FP
CN(C)c1ccc(/C=N/N2CCN(c3ccccn3)CC2)cc1	-21%	-27%	10%	2	1.8µM*	5%
O=C(c1ccccc1)N1CCN(c2ccc([N+](=O)[O-])c(NCc3cccnc3)c2)CC1	9%	-8%	21%	2	16µM*	4%
N[C@@H](C(=O)O)c1ccc(C(=O)O)cc1	?	-8%	4%	2	-3%	-3%
Cc1ccc(NC(=O)Nc2csc3c2CCCC3)c(C)c1	nt	-23%	nt	nt	?	11%
CCOC(=O)/C=C/CCCC=O	-1%	-20%	3%	2	-14%	?
COc1ccc(-n2ccnc(NCc3cccs3)c2=O)cc1	nt	-10%	nt	nt	-9%	-4%
O=C1NN(c2ccc(Cl)c(Cl)c2)C(=O)/C1=C/c1cccc(OC(=O)c2cccs2)c1	4%	?	?	8	16µM*	?
Cc1cccc(OCc2nnc(SCC(=O)Nc3ccc(C)cc3C)o2)c1	nt	-3%	nt	nt	-6%	-11%
COc1ccc(-c2cc(=O)oc3c4c(ccc23)OCN(Cc2cccc(OC)c2)C4)cc1	nt	-29%	nt	nt	?	-2%
CCOc1ccc(C(=O)/C=C/c2cn(CN3CCN(C)CC3)c3ccccc23)cc1	?	13µM*[quencher]	?	-5	?	5%
Cc1ccccc1NC(=O)COC(=O)c1ccc(S(C)(=O)=O)c([N+](=O)[O-])c1	2%	?	12%	1	13µM*	-2%
C=CCn1c(-c2cc3cccc(OC)c3o2)n[nH]c1=S	?	-6%	-11%	-1	?	-5%
Clc1ccc(-c2nnnn2-c2ccc(Cl)cc2)cc1	-2%	3%	16%	4	6%	6%
Cc1[nH]c2ccccc2c1CCNC(=O)c1ccc2c(c1[N+](=O)[O-])C(=O)c1ccccc1C2=O	4%	8.9µM*[quencher]	20%	-29	?	1%
Cc1ccc(-c2c(C)n3c4c(=O)n(C)c(=O)n(C)c4nc3n2-c2cccc(O)c2)cc1	nt	?	nt	nt	?	-7%
Cn1c(=O)c2c(nc(N/N=C/c3ccc(OC(=O)c4ccco4)cc3)n2Cc2ccc(F)cc2)n(C)c1=O	-6%	7.1µM*[quencher]	?	-3	?	10%
O=C(O)c1ccccc1C(=O)Nc1ccc(-n2ccc(C(F)(F)F)n2)cc1	3%	-6%	20%	6	-3%	2%
S=c1[nH]c(-c2ccccc2)cn1-c1ccccc1	nt	nt	?	3	nt	nt
O=C(NC1CCCC1)c1sc(=S)n2c1[nH]c(=O)c1ccccc12	2%	?	-24%	2	16µM*	11%
C=CCN1C(=O)N/C(=C/c2ccc(C)o2)C1=O	18µM*	-13%	10µM*	-39*	25µM*	?
O=C(Cn1cnc([N+](=O)[O-])n1)N/N=C/c1cc(Cl)ccc1O	22µM*	1%	21%	1	-1%	3%
CNC(=S)N(CCc1c(C)[nH]c2ccc(C)cc12)Cc1cccs1	-13%	20µM*[quencher]	14%	0	?	6%
COc1ccc(NC(=O)CC(c2ccccc2)c2ccco2)cc1 (stereo unspecified)	8%	-27%	45µM*	-5	-18%	-6%
Cn1c(=O)c(CCc2ccccc2)nc2cnc(Oc3ccccc3)nc21	nt	nt	-9%	-2	nt	nt
Nc1nc(-c2ccccc2)cs1	-5%	-14%	-3%	-1	-14%	-2%
SMILES	KDM4E inh	Tau fluor cs	Sfp inh	Coupling enz	Tau fibril ThT	Tau fibril FP
COc1ccc(OC)c(C(=O)N/N=C/c2ccccn2)c1	nt	nt	-9%	0	nt	nt
COc1ccc(OC)c(NC(=O)CSc2ccc(-c3cccs3)nn2)c1	nt	-28%	nt	nt	?	?
Cc1ccc(N)c(Cl)c1	nt	nt	11%	-3	nt	nt
CN(C)c1ccc(NC(=S)c2ccccn2)cc1	18µM*	?	45µM*	-7	3.5µM*	4%
CCOC(=S)SCC(=O)Nc1ncc(C)s1	-2%	5%	16µM*	2	?	1%
O=C1/C(=C/Nc2cccc([N+](=O)[O-])c2)CCc2ccccc21	-27%	?	?	-9	14µM*	9%
CCC1CCc2nc3sc(C(=O)Nc4ccc(C)cc4)c(N)c3cc2C1 (stereo unspecified)	nt	-16%	nt	nt	?	-4%
CCOC(=O)/C(C#N)=C/C=C1\C=Cc2ccccc2N1CC	-4%	-30%	?	-8	1.6µM*	-10%
O=C1C=CC2=C3c4cc(O)c(O)cc4C[C@@]3(O)COC2=C1	16µM*	?	32µM*	-9	8.9µM*	?
O=C(Nc1ccccn1)Nc1cccs1	2%	-12%	50µM*	-4	-5%	4%
COc1nc(/C(N)=N/O)nc(N2CCCCC2)n1	-5%	4%	79µM*	1	-5%	1%
O=C1Nc2cc(C(=O)NCCN3CCCCCC3)ccc2S/C1=C\c1ccccc1	nt	nt	40µM*	nt	nt	nt
COc1ccc2c(c1)c1c(c(=O)n(Cc3ccccc3)c(=O)n1Cc1ccc(C)cc1)n2C	nt	-11%	nt	nt	-4%	4%
Cc1[nH]n(C(N)=S)c(=O)c1N=Nc1cccc([N+](=O)[O-])c1C	nt	nt	12%	4	nt	nt
CCN(CC)C(=O)CSc1n[nH]c(=S)n1N	?	-9%	50µM*	-11	-16%	?
O=S(=O)(Nc1ncccn1)c1ccc(NC(=S)Nc2cccc(Cl)c2)cc1	-4%	-26%	56µM*	2	-4%	-8%
Cn1c(CO)cnc1SCC(=O)c1ccc(F)cc1	nt	nt	4%	0	nt	nt
